In PubChem BioAssay (NCI):
Compounds without any hit were thinned out: in the full panel of roughly 83,000, 20% have a hit.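 Growth was measured after 48 h exposure to one concentration of compound in 96-well plates. Values under 10 count as active.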 Values without a mark were called inactive. Active and inactive are the calls of the source.

What was measured:
Assay in all cases: NCI-60 one-dose screen, 48 h (100 = growth as untreated, 0 = no growth, -100 = all killed)
Conditions in all cases: 10 µM unless noted
HCT-15 colon = system: HCT-15 colon
HT29 colon = system: HT29 colon
SNB-75 CNS = system: SNB-75 CNS
SNB-19 CNS = system: SNB-19 CNS
U251 CNS = system: U251 CNS
PC-3 prostate = system: PC-3 prostate
SK-MEL-5 melanoma = system: SK-MEL-5 melanoma
UACC-62 melanoma = system: UACC-62 melanoma
LOX IMVI melanoma = system: LOX IMVI melanoma
SK-MEL-28 melanoma = system: SK-MEL-28 melanoma
SK-MEL-2 melanoma = system: SK-MEL-2 melanoma
EKVX NSCLC = system: EKVX NSCLC
SN12C renal = system: SN12C renal
TK-10 renal = system: TK-10 renal
ACHN renal = system: ACHN renal
CAKI-1 renal = system: CAKI-1 renal
A498 renal = system: A498 renal
CCRF-CEM leukemia = system: CCRF-CEM leukemia
MOLT-4 leukemia = system: MOLT-4 leukemia
UO-31 renal = system: UO-31 renal

SMILES | growth (HCT-15 colon) | growth (HT29 colon) | growth (SNB-75 CNS) | growth (SNB-19 CNS) | growth (U251 CNS) | growth (PC-3 prostate) | growth (SK-MEL-5 melanoma) | growth (UACC-62 melanoma) | growth (LOX IMVI melanoma) | growth (SK-MEL-28 melanoma) | growth (SK-MEL-2 melanoma) | growth (EKVX NSCLC) | growth (SN12C renal) | growth (TK-10 renal) | growth (ACHN renal) | growth (CAKI-1 renal) | growth (A498 renal) | growth (CCRF-CEM leukemia) | growth (MOLT-4 leukemia) | growth (UO-31 renal)
O=CN1N=C(c2ccc(Nc3ccnc4cc(Cl)ccc34)cc2)CC1c1ccccc1 (configuration not stated) | 15.4% | 11.6% | 56.4% | 52.8% | 34.5% | 42.4% | 1.49% (active) | 38.4% | 13.7% | 44.4% | 32.6% | 46.2% | 53.8% | 59.7% | 33.4% | 38.2% | 21.2% | 15% | 13.8% | –
COC(=O)CCC/C=C\C[C@H]1C=CC(=O)/C1=C/C[C@@H](O)CCc1cccc(C(F)(F)F)c1 | -5.76% (active) | -30.6% (active) | 97.9% | 4.49% (active) | -84.3% (active) | -39% (active) | – | -60% (active) | -64.2% (active) | -45.9% (active) | -5.48% (active) | 6.52% (active) | -36% (active) | -3.59% (active) | -87.2% (active) | 12.6% | -26.7% (active) | -6% (active) | -14.2% (active) | -92.5% (active)
COc1ccc(C2=Nn3c(nnc3-c3cc(Cl)cc(Cl)c3Cl)SC2)cc1 | 12.1% | -28.8% (active) | 22.7% | 14.3% | 18.5% | 18.1% | – | 41.1% | 23.7% | 47.7% | 22.4% | 41.3% | 39.3% | 57.5% | 33.5% | 47.6% | -11.3% (active) | 0.0891% (active) | 8.31% (active) | 5.61% (active)
CCCCCCN1C(=O)/C(=c2\sc3n(c2=O)C2C(NN=3)N(CC)C(=O)N2CC)c2ccccc21 (configuration not stated) | 1.65% (active) | -24.7% (active) | -38.4% (active) | 22.5% | -21.3% (active) | 15.2% | – | 30.7% | -23% (active) | 35.1% | 50.1% | 65% | 19.1% | 3.21% (active) | -43% (active) | 4.26% (active) | -5.48% (active) | 37.8% | 49.4% | -2.09% (active)
Cc1ccccc1C(=O)NN | 106% | 98.9% | 91.1% | 105% | 104% | 92.8% | – | 101% | 109% | 115% | 99.9% | 108% | 108% | 105% | 106% | 98.3% | 117% | 100% | 92.3% | 70.7%
COc1ccc(-c2[nH]c3ccc(OC)cc3c2/C=C(\C#N)S(=O)(=O)c2ccccc2)cc1 | 22.6% | 13.2% | 8.92% (active) | 31.1% | 24.8% | 24.8% | -25.5% (active) | 22% | 36.4% | 43.2% | 82.6% | – | 44.4% | 45.7% | 41.4% | 74.5% | -5.52% (active) | 2.56% (active) | 17.6% | 42.2%
CCN1C(=O)N(CC)C2Nn3c(s/c(=C\c4ccc([N+](=O)[O-])cc4)c3=O)=NC21 (configuration not stated) | 61.6% | 109% | 82% | 89.3% | 80.3% | 16% | 93.4% | 75.6% | 94.2% | 78.4% | 110% | – | 79.7% | 69.9% | 74.9% | 79.8% | 53.2% | 40.6% | 61.7% | 55.1%
NCCCNc1nc2ccccc2c2c(=O)c3cc(C(F)(F)F)ccc3sc12 | -55.7% (active) | -23.4% (active) | 60.1% | 30.4% | -55.7% (active) | 37.3% | – | 95.1% | -97.7% (active) | 81.2% | 89.7% | 71.6% | 51.9% | 51.9% | -10.8% (active) | -67.7% (active) | 23.6% | 5.18% (active) | -20.1% (active) | 31.9%
